# Measured values published in PubChem BioAssay AID1645838 (ICCB-Longwood Screening Facility, Harvard Medical School, 2021).
# “And” between values parts separate entries of the source, which are not always exact repeats. Equal entries are not always repeated. About 100 (5%) of roughly 2,000 compounds were called active. No stated cut-off is given here; in the data, active means z-score above about 2; inactive means the rest. The sample as a whole holds a higher share of actives than the screen did.
# Assay: modulators of mitochondrial supercomplex assembly, cell-based, luminescence, Hoechst nuclei count (AID 1645838);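 further: control cybrid cells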;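 on z-score: higher means more mitochondrial supercomplex formation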
# Conditions: Cells, luminescence/Hoechst cell count ratio, supercomplex reporter; for z-score: stronger effect = higher value; for cell count: measured here: cell number, Hoechst nuclei count
# [1] = library stock concentration (final well concentration not given) 46 uM
# [2] = library stock concentration (final well concentration not given) 278 uM
# [3] = library stock concentration (final well concentration not given) 1.67 mM
# [4] = library stock concentration (final well concentration not given) 10 mM
# [5] = library stock concentration (final well concentration not given) 80 uM
# [6] = library stock concentration (final well concentration not given) 400 uM
# [7] = library stock concentration (final well concentration not given) 2 mM
compound,measurement,setting,value
CCCCCCCCCCCCCCNC(=O)C1CCCCC1,z-score,,-0.131 (inactive)
same,cell count,,5060
COc1cc(C(C)C)c2c(c1)S(=O)(=O)N(COc1cc(=O)n3cccc(OCCN4CCCCC4)c3n1)C2=O,z-score,[1],-0.456 (inactive)
same,z-score,[2],-0.0963 (inactive)
same,z-score,[3],-0.654 (inactive)
same,z-score,[4],-0.644 (inactive)
same,cell count,[1],7070
same,cell count,[2],6790
same,cell count,[3],6790
same,cell count,[4],5780
CN(C)C(=O)c1cc2cnc(Nc3ccc(N4CCNCC4)cn3)nc2n1C1CCCC1,z-score,[5],0.288 (inactive)
same,z-score,[6],0.657 (inactive)
same,z-score,[7],1.74 (inactive)
same,z-score,[4],2.33 (active)
same,cell count,[5],5680
same,cell count,[6],5400
same,cell count,[7],4600
same,cell count,[4],3840
CC(=O)c1c(C)c2cnc(Nc3ccc(N4CCNCC4)cn3)nc2n(C2CCCC2)c1=O,z-score,[1],-0.186 (inactive)
same,z-score,[5],-0.0747 (inactive)
same,z-score,[2],0.0516 (inactive)
same,z-score,[6],0.049 (inactive)
same,z-score,[3],1.11 (inactive)
same,z-score,[7],0.264 (inactive)
same,z-score,[4],-0.00116 (inactive) and 1.25 (inactive)
same,cell count,[1],4850
same,cell count,[5],4290
same,cell count,[2],4600
same,cell count,[6],4340
same,cell count,[3],3490
same,cell count,[7],4140
same,cell count,[4],4170 and 3080
CCCCC/C=C\C/C=C\C/C=C\C/C=C\CCCCN1C(=O)C=CC1=O,z-score,,0.0996 (inactive)
same,cell count,,4710
Nc1nc2c([nH]c(=O)n2[C@H]2C[C@H](O)[C@@H](CO)O2)c(=O)[nH]1,z-score,,-0.23 (inactive)
same,cell count,,5380
O=C(Nc1ccc(N2CCOCC2)cc1)c1n[nH]c2ccccc12,z-score,[5],0.294 (inactive)
same,z-score,[6],0.396 (inactive)
same,z-score,[7],-0.44 (inactive)
same,z-score,[4],0.0641 (inactive)
same,cell count,[5],5020
same,cell count,[6],4770
same,cell count,[7],4900
same,cell count,[4],4350
CCCCC[C@H](O)/C=C/[C@H]1C(=O)C[C@H](O)[C@@H]1CCCCCCCO,z-score,,0.644 (inactive)
same,cell count,,4950
O=C(Nc1cccc(Nc2ncc(Br)c(NCCc3cnc[nH]3)n2)c1)N1CCCC1,outcome,library stock 10 mM,inactive; censored for cell count
same,z-score,[1],-0.139 (inactive)
same,z-score,[5],-0.647 (inactive)
same,z-score,[2],0.0145 (inactive)
same,z-score,[6],-0.129 (inactive)
same,z-score,[3],3.24 (active)
same,z-score,[7],0.129 (inactive)
same,cell count,[1],5940
same,cell count,[5],4860
same,cell count,[2],6000
same,cell count,[6],4520
same,cell count,[3],2060
same,cell count,[7],3760
O=C(O)CCC/C=C\CC1C(=O)C[C@@H](O)[C@@H]1/C=C/[C@@H](O)COc1ccccc1 (some centres not stated),z-score,,0.988 (inactive)
same,cell count,,5150
CCN(CC)C(=O)CCC/C=C\C[C@@H]1[C@@H](/C=C/[C@@H](O)CCc2ccccc2)[C@H](O)C[C@@H]1O,z-score,,0.309 (inactive)
same,cell count,,5000
CCCCCCCC/C=C\CCCCCCCCCCCC(N)=O,z-score,,-0.128 (inactive)
same,cell count,,5640
CCCCCCCCCCCCCCCCCC(=O)NCCO,z-score,,-0.675 (inactive)
same,cell count,,6070
